Source: PubChem
TDP1 cell noCPT: qHTS for Inhibitors of human tyrosyl-DNA phosphodiesterase 1 (TDP1): qHTS in cells in absence of CPT; DT40 Tdp1-/- hTDP1 cells, no CPT, ATP luminescence, 48 h; Potency, µM (highest dose often 46.2 µM), without a hit: top-dose activity change, negative = growth inhibition, most hits filed as inhibitors; 420,000 tested, 15% active; further: potency means the concentration at half of the fitted maximal effect; nearly all actives have a fitted effect of over 55% in size
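Growth of hTDP1-complemented DT40 Tdp1-knockout cells is measured by ATP luminescence after at least 48 hr compound exposure at 37 °C, with DMSO substituting for the 20 nM CPT used in the parallel screen.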
IL1B secr inh: blocks inflammasome-driven IL-1 beta release | THP-1 LPS/ATP IL-1B secretion, AlphaLISA, 16 h; active compounds read low | activity change, % at 57.5 µM | 360,000 tested, 4.7% active | AID 743279; in the data active means activity change below about -50%; inconclusive means mostly about -30% to -49%
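THP-1 cells pretreated 1 hr with compounds (up to 57.5 uM final), then stimulated with LPS (250 ng/mL final) plus ATP (1.25 mM final); secreted IL-1B measured by AlphaLISA after 16 hr, decreased signal indicating inhibition.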
TDP1 cell CPT: growth inhibition of DT40 Tdp1-/-;hTDP1 cells with camptothecin (screen for TDP1 inhibitors) | chicken DT40 Tdp1-/-;hTDP1 cells + 20 nM CPT, ATP luminescence, 48 h | Potency, µM (top dose mostly 46.2 µM), for inactives: top-dose activity change, negative = growth inhibition, hits mostly inhibitors | 420,000 tested, 12% active | AID 686979; further: potency means the concentration at half of the fitted maximal effect; nearly all actives have a fitted effect of over 55% in size
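Chicken DT40 Tdp1-/- cells stably complemented with human TDP1 were seeded at 400 cells/well in medium containing 20 nM camptothecin, exposed to pin-transferred compounds, and grown at 37 °C for at least 48 hr. Viability was read as ATP luminescence.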
HT1080 IDH1KD tx: toxicity to HT-1080 IDH1 knockdown cells (counter line). HT-1080 IDH1 knockdown viability, ATP luminescence, 48 h. Potency, µM (doses to about 46.1 µM), for inactives: at the top dose activity, negative = toxicity, hits mostly cytotoxic. 360,000 tested, 2% active. AID 686971;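 further: potency means the concentration at half of the fitted maximal effect; 0% = DMSO wells and -100% = cell-free medium wells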
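In this qHTS, HT-1080 cells depleted of IDH1 are exposed for 48 h at 37 °C to compound titrations. Toxicity is scored from CellTiter-Glo luminescence, with DMSO as full viability and medium alone as none.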
HT1080-NT tox: kills 2HG-producing HT-1080-NT fibrosarcoma cells. 360,000 tested, 1.6% active. Potency, µM (highest dose often 46.1 µM), without a hit: top-dose activity, negative = less viability, hits mostly cytotoxic. AID 686970. HT-1080-NT fibrosarcoma viability, CellTiter-Glo ATP luminescence, 48 h;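 further: NT is the 2HG producing partner of a matched IDH1 knockdown line; potency means the concentration at half of the fitted maximal effect; 0% = DMSO-treated cells and -100% = media-only wells without cells; nearly all actives have a fitted effect of over 55% in size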
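Toxicity toward the 2HG-producing NT line was scored as %Activity, normalised to DMSO and no-cell wells, from CellTiter-Glo luminescence after 48 hours' treatment.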
Active calls of the source: *. Sampled rows, rich in hits. Any-hit rate of the full collection: about 19%. Unless noted, the call rests on the fitted dose curve; in most records, active means well fitted curve in the direction sought with a large enough effect; inconclusive means small, poorly fitted or top-dose-only effect, or another doubt; inactive means no such curve, though single readings can be large; an effect the other way counts as inactive or inconclusive. Unless noted, on the % scale 0 is the no-effect control and ±100 the full control effect.

Results for COC(=O)[C@@]1(Cc2ccc(F)cc2)[C@H]2c3cc(C(=O)N(C)C)n(Cc4ccc(C)c(F)c4F)c3C[C@H]2CN1C(=O)c1ccccc1 ?
TDP1 cell noCPT: inconclusive; IL1B secr inh: -75*; TDP1 cell CPT: inconclusive; HT1080 IDH1KD tx: inconclusive; HT1080-NT tox: inconclusive

How did CC(C(=O)Nc1nc(-c2ccc(F)cc2)cs1)N1C(=O)C2CC=CCC2C1=O (stereo unspecified) do in these assays?
TDP1 cell noCPT: -18%; IL1B secr inh: -81*; TDP1 cell CPT: inconclusive; HT1080 IDH1KD tx: 21%; HT1080-NT tox: 10%

Results for CCn1c(SCc2ccc(C(=O)Nc3nccs3)cc2)nnc1-c1ccc(N)cc1 ?
TDP1 cell noCPT: inconclusive; IL1B secr inh: -14; TDP1 cell CPT: -28%; HT1080 IDH1KD tx: -12%; HT1080-NT tox: 1%

How did CCC1C(=O)NCCN1C(=O)c1ccc(OC)c(OC2CCN(C(C)=O)CC2)c1 (stereo unspecified) do in these assays?
TDP1 cell noCPT: 1%; IL1B secr inh: 4; TDP1 cell CPT: 8%; HT1080 IDH1KD tx: 8%; HT1080-NT tox: 8%

Results for Cc1cc(Sc2nnc(N)s2)c2ccccc2n1 ?
TDP1 cell noCPT: 2.9µM*; IL1B secr inh: -113*; TDP1 cell CPT: 1.8µM*; HT1080 IDH1KD tx: inconclusive; HT1080-NT tox: inconclusive

Results for COC(=O)c1ccc(COc2ccccc2/C=C(\C#N)C(=O)Nc2c(C)cccc2C)cc1 ?
TDP1 cell noCPT: 13µM*; IL1B secr inh: -79*; TDP1 cell CPT: 13µM*; HT1080 IDH1KD tx: 18µM*; HT1080-NT tox: 18µM*

Results for COCCCNC(=O)CSC1=Nc2ccccc2C2=NC(CCC(=O)NCc3ccc(OC)cc3)C(=O)N12 (stereo unspecified) ?
TDP1 cell noCPT: -12%; TDP1 cell CPT: -6%

What do the screens show for `O=C(Nc1nc2c(F)cc(F)cc2s1)c1ccc(S(=O)(=O)N2CCc3ccccc32)cc1`?
TDP1 cell noCPT: inconclusive; TDP1 cell CPT: 26µM*

What do the screens show for `O=S(=O)(Cc1ccccc1Cl)NCCc1ccccc1`?
TDP1 cell noCPT: -2%; IL1B secr inh: 0; TDP1 cell CPT: -3%; HT1080 IDH1KD tx: 0%; HT1080-NT tox: -8%

What do the screens show for `COc1cccc(-c2cnc(C(O)c3ccc(Cl)cc3C)[nH]2)c1` (stereo unspecified)?
TDP1 cell noCPT: 16µM*; IL1B secr inh: 12; TDP1 cell CPT: 23µM*; HT1080 IDH1KD tx: -19%; HT1080-NT tox: -16%

How did Cc1ccc(NC(=O)Cn2ccn(-c3ccc(F)c(F)c3)c(=O)c2=O)cc1C do in these assays?
TDP1 cell noCPT: -2%; TDP1 cell CPT: -2%

How did CCOc1cc(/C=C2\N=C(SCC)SC2=O)cc([N+](=O)[O-])c1OC(C)=O do in these assays?
TDP1 cell noCPT: inconclusive; IL1B secr inh: 0; TDP1 cell CPT: inconclusive; HT1080 IDH1KD tx: -23%; HT1080-NT tox: 1%

How did OC[C@H]1O[C@@H](n2cnc3c(=S)nc[nH]c32)[C@H](O)[C@@H]1O do in these assays?
TDP1 cell noCPT: 11µM*; TDP1 cell CPT: 12µM*

Results for CCOC(=O)C(=NC(C)CC)NNc1cccc(C(F)(F)F)c1 (stereo unspecified) ?
TDP1 cell noCPT: inconclusive; IL1B secr inh: -6; TDP1 cell CPT: -8%; HT1080 IDH1KD tx: -7%; HT1080-NT tox: -8%

What do the screens show for `COc1ccc(CNC(=O)c2nc(Cn3nc(C)c(Br)c3C)no2)cc1OC`?
TDP1 cell noCPT: inconclusive; TDP1 cell CPT: -29%

Results for CCCn1c(SCC(=O)Nc2cc(Cl)ccc2OC)nc(O)cc1=O ?
TDP1 cell noCPT: -4%; IL1B secr inh: 69; TDP1 cell CPT: -17%; HT1080 IDH1KD tx: 0%; HT1080-NT tox: 0%

Results for Cc1cc2cc(CCNC(=O)c3ccc(S(=O)(=O)N4CCOCC4)cc3)c(=O)[nH]c2cc1C ?
TDP1 cell noCPT: 18µM*; IL1B secr inh: inconclusive; TDP1 cell CPT: 16µM*; HT1080 IDH1KD tx: -8%; HT1080-NT tox: -5%

How did CC1CCN(C(=O)c2ncn3c2c(=O)[nH]c2ccc(Br)cc23)CC1 do in these assays?
TDP1 cell noCPT: -2%; IL1B secr inh: -1; TDP1 cell CPT: -1%; HT1080 IDH1KD tx: 2%; HT1080-NT tox: 2%

Results for CC(O)(c1ccc(F)c(F)c1)c1nc(-c2ccncc2)cs1 (stereo unspecified) ?
TDP1 cell noCPT: 13µM*; IL1B secr inh: 12; TDP1 cell CPT: 21µM*; HT1080 IDH1KD tx: inconclusive; HT1080-NT tox: -25%

Results for CCOC(=O)c1cccc(NC(=O)c2ccc3c(Cl)c4c(nc3c2)CCC4)c1 ?
TDP1 cell noCPT: 29µM*; TDP1 cell CPT: inconclusive

What do the screens show for `CCc1noc2c1/C(=N\O)CC(c1ccccc1)C2` (stereo unspecified)?
TDP1 cell noCPT: 16µM*; IL1B secr inh: -12; TDP1 cell CPT: inconclusive; HT1080 IDH1KD tx: -3%; HT1080-NT tox: -2%

Results for Cc1ccc(NC(c2ccc(Cl)cc2)c2nnc(-c3cccc(F)c3)o2)cc1C (stereo unspecified) ?
TDP1 cell noCPT: inconclusive; TDP1 cell CPT: -6%

Results for C[C@@]12CCC(OC(=O)c3ccccc3)CC1CCc1ccccc12 (stereo partly specified) ?
TDP1 cell noCPT: 9%; TDP1 cell CPT: -122%

What do the screens show for `COc1ccc(N2CC(NC(=O)/C=C\c3ccccc3)CC2=O)cc1` (stereo unspecified)?
TDP1 cell noCPT: -10%; TDP1 cell CPT: -2%

How did COc1cccc(C2=CC(c3ccccc3F)n3ncc(C(=O)Nc4ccc(C)cc4)c3N2)c1 (stereo unspecified) do in these assays?
TDP1 cell noCPT: 16µM*; TDP1 cell CPT: inconclusive

Results for COC(=O)c1ccc2nc(-c3cccc(Cl)c3)c(Cc3cccc(Cl)c3)n2c1 ?
TDP1 cell noCPT: inconclusive; IL1B secr inh: 6; TDP1 cell CPT: 4.6µM*; HT1080 IDH1KD tx: -2%; HT1080-NT tox: 5%

Results for O=C(c1ccccc1-c1ccccc1)N1CCN(c2ccccn2)CC1 ?
TDP1 cell noCPT: 2.6µM*; IL1B secr inh: 0; TDP1 cell CPT: 3.3µM*; HT1080 IDH1KD tx: 6.5µM*; HT1080-NT tox: 5.8µM*

How did CS(=O)(=O)c1ccc(-c2nnc(NC(=O)c3ccc(S(=O)(=O)N4CCCC4)cc3)o2)cc1 do in these assays?
TDP1 cell noCPT: 6%; IL1B secr inh: 3; TDP1 cell CPT: 0%; HT1080 IDH1KD tx: -16%; HT1080-NT tox: -12%

How did C(#CCN1CCCC1)CC(c1ccccc1)c1ccccc1 do in these assays?
TDP1 cell noCPT: 16µM*; IL1B secr inh: -64*; TDP1 cell CPT: inconclusive; HT1080 IDH1KD tx: inconclusive; HT1080-NT tox: inconclusive
